# Reference: the supplement of paper PMC9492666
# Where a name gives a salt, the structure may show the parent alone.
# Legend:
# HCC1937 = test: relative cell viability, compound + erastin, vs DMSO (fraction of DMSO control); higher = less growth inhibition; settings: 72 h
# MDA-MB-231 = test: as above; settings: 72 h
# 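Further: viability read by CCK-8 kit in 96-well plates, part of a combination screen pairing lipid-metabolism-targeting compounds with erastin.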
Compound,relative cell viability (HCC1937),relative cell viability (MDA-MB-231)
CCOC(=O)N1c2ccc(C(F)(F)F)cc2[C@@H](N(Cc2cc(C(F)(F)F)cc(C(F)(F)F)c2)C(=O)OC)C[C@H]1CC [Torcetrapib] + CCOc1ccccc1-n1c(C(C)N2CCN(C(=O)COc3ccc(Cl)cc3)CC2)nc2ccccc2c1=O [erastin],0.66,0.823
CC[C@H](C)C(=O)O[C@H]1C[C@@H](C)C=C2C=C[C@H](C)[C@H](CC[C@@H]3C[C@@H](O)CC(=O)O3)[C@H]21 [Lovastatin] + CCOc1ccccc1-n1c(C(C)N2CCN(C(=O)COc3ccc(Cl)cc3)CC2)nc2ccccc2c1=O [erastin],0.804,0.569
CC(C)c1c(C(=O)Nc2ccccc2)c(-c2ccccc2)c(-c2ccc(F)cc2)n1CC[C@@H](O)C[C@@H](O)CC(=O)O [Atorvastatin Calcium] + CCOc1ccccc1-n1c(C(C)N2CCN(C(=O)COc3ccc(Cl)cc3)CC2)nc2ccccc2c1=O [erastin],0.357,0.337
Cc1nc2ccc(NCc3cccc(C(F)(F)F)c3)cc2n(CCNC(=O)CO)c1=O + CCOc1ccccc1-n1c(C(C)N2CCN(C(=O)COc3ccc(Cl)cc3)CC2)nc2ccccc2c1=O [erastin],0.618,0.89
CC1(C)CC[C@]2(C(=O)O[C@@H]3O[C@H](CO)[C@@H](O)[C@H](O)[C@H]3O)CC[C@]3(C)C(=CC[C@@H]4[C@@]5(C)CC[C@H](O[C@@H]6O[C@H](C(=O)O)[C@@H](O)[C@H](O)[C@H]6O[C@@H]6O[C@H](CO)[C@@H](O)[C@H](O)[C@H]6O)C(C)(C)[C@@H]5CC[C@]43C)[C@@H]2C1 [Ginsenoside Ro] + CCOc1ccccc1-n1c(C(C)N2CCN(C(=O)COc3ccc(Cl)cc3)CC2)nc2ccccc2c1=O [erastin],0.703,0.726
CC(C)[C@H]1CC[C@H](C(=O)N[C@H](Cc2ccccc2)C(=O)O)CC1 [Nateglinide] + CCOc1ccccc1-n1c(C(C)N2CCN(C(=O)COc3ccc(Cl)cc3)CC2)nc2ccccc2c1=O [erastin],0.666,0.734
CCCCCC=CC(=O)CCc1ccc(O)c(OC)c1 [6-Shogaol] + CCOc1ccccc1-n1c(C(C)N2CCN(C(=O)COc3ccc(Cl)cc3)CC2)nc2ccccc2c1=O [erastin],0.639,0.559
COc1ccc(CN2CCC(c3ccc4nc(C(=O)N5CCN(Cc6ccc(C(F)(F)F)cc6)CC5)[nH]c4c3)CC2)cn1 + CCOc1ccccc1-n1c(C(C)N2CCN(C(=O)COc3ccc(Cl)cc3)CC2)nc2ccccc2c1=O [erastin],0.569,0.585
CCCCC[C@H](O)CC(=O)CCc1ccc(O)c(OC)c1 [6-Gingerol] + CCOc1ccccc1-n1c(C(C)N2CCN(C(=O)COc3ccc(Cl)cc3)CC2)nc2ccccc2c1=O [erastin],0.444,0.693
C/C=C/c1cc(OC)c(OC)cc1OC [alpha-Asarone] + CCOc1ccccc1-n1c(C(C)N2CCN(C(=O)COc3ccc(Cl)cc3)CC2)nc2ccccc2c1=O [erastin],0.594,0.774
CCC(C)(Oc1ccc(C2(c3ccc(OC(C)(CC)C(=O)O)cc3)CCCCC2)cc1)C(=O)O (stereo unspecified) [Clinofibrate] + CCOc1ccccc1-n1c(C(C)N2CCN(C(=O)COc3ccc(Cl)cc3)CC2)nc2ccccc2c1=O [erastin],0.544,0.325
CC(C)=CCC[C@](C)(O[C@@H]1O[C@H](CO)[C@@H](O)[C@H](O)[C@H]1O)[C@H]1CC[C@]2(C)[C@@H]1[C@H](O)C[C@@H]1[C@@]3(C)CC[C@H](O[C@@H]4O[C@H](CO)[C@@H](O)[C@H](O)[C@H]4O[C@@H]4O[C@H](CO)[C@@H](O)[C@H](O)[C@H]4O)C(C)(C)[C@@H]3CC[C@]12C [Ginsenoside Rd] + CCOc1ccccc1-n1c(C(C)N2CCN(C(=O)COc3ccc(Cl)cc3)CC2)nc2ccccc2c1=O [erastin],0.355,0.317
Cc1cc(N2C[C@@H](C)N[C@@H](C)C2)ncc1-c1ccc(-c2nc3c(ccn3C)c(=O)[nH]2)cc1 + CCOc1ccccc1-n1c(C(C)N2CCN(C(=O)COc3ccc(Cl)cc3)CC2)nc2ccccc2c1=O [erastin],0.506,0.551
O=C(Nc1cccnn1)N1CCC(=Cc2cccc(Oc3ccc(C(F)(F)F)cn3)c2)CC1 + CCOc1ccccc1-n1c(C(C)N2CCN(C(=O)COc3ccc(Cl)cc3)CC2)nc2ccccc2c1=O [erastin],0.667,0.554
CC(C)(C)NC(=O)[C@H]1CC[C@H]2[C@@H]3CC[C@H]4NC(=O)C=C[C@]4(C)[C@H]3CC[C@]12C [Finasteride] + CCOc1ccccc1-n1c(C(C)N2CCN(C(=O)COc3ccc(Cl)cc3)CC2)nc2ccccc2c1=O [erastin],0.873,0.646
NC(=O)c1cccc(-c2cccc(OC(=O)NC3CCCCC3)c2)c1 + CCOc1ccccc1-n1c(C(C)N2CCN(C(=O)COc3ccc(Cl)cc3)CC2)nc2ccccc2c1=O [erastin],0.756,0.568
C=C1C[C@]2(O)O[C@@]3(CC2=C(C)C)[C@@H](C)CC[C@@H]13 [Isocurcumenol] + CCOc1ccccc1-n1c(C(C)N2CCN(C(=O)COc3ccc(Cl)cc3)CC2)nc2ccccc2c1=O [erastin],0.566,0.662

Compound,relative cell viability (HCC1937),relative cell viability (MDA-MB-231)
O=C(CCCCCCCC(=O)NCCO)NCCO [Adelmidrol] + CCOc1ccccc1-n1c(C(C)N2CCN(C(=O)COc3ccc(Cl)cc3)CC2)nc2ccccc2c1=O [erastin],0.701,0.73
O=C(O)c1ccnc(N2CC(O)(c3ccc(OCc4c(-c5c(Cl)cccc5Cl)noc4C4CC4)cc3Cl)C2)c1 [Cilofexor] + CCOc1ccccc1-n1c(C(C)N2CCN(C(=O)COc3ccc(Cl)cc3)CC2)nc2ccccc2c1=O [erastin],0.577,0.692
CN1CC(O)C2=C/C(=N/NC(N)=O)C(=O)C=C21 (stereo unspecified) [Carbazochrome] + CCOc1ccccc1-n1c(C(C)N2CCN(C(=O)COc3ccc(Cl)cc3)CC2)nc2ccccc2c1=O [erastin],0.484,0.682
O=C(Nc1ccncc1)c1cc([N+](=O)[O-])ccc1Cl + CCOc1ccccc1-n1c(C(C)N2CCN(C(=O)COc3ccc(Cl)cc3)CC2)nc2ccccc2c1=O [erastin],0.47,0.726
CC(C)n1c(/C=C/C(O)CC(O)CC(=O)O)c(-c2ccc(F)cc2)c2ccccc21 (stereo unspecified) [Fluvastatin sodium salt] + CCOc1ccccc1-n1c(C(C)N2CCN(C(=O)COc3ccc(Cl)cc3)CC2)nc2ccccc2c1=O [erastin],0.58,0.869
CC[C@@H]1/C=C(\C)C[C@H](C)C[C@H](OC)[C@H]2O[C@@](O)(C(=O)C(=O)N3CCCC[C@H]3C(=O)O[C@H](/C(C)=C/[C@@H]3CC[C@@H](O)[C@H](OC)C3)[C@H](C)[C@@H](O)CC1=O)[C@H](C)C[C@@H]2OC [Ascomycin] + CCOc1ccccc1-n1c(C(C)N2CCN(C(=O)COc3ccc(Cl)cc3)CC2)nc2ccccc2c1=O [erastin],0.086,0.303
NC(N)=NN=Cc1cccc(Cl)c1Cl [Raphin1] + CCOc1ccccc1-n1c(C(C)N2CCN(C(=O)COc3ccc(Cl)cc3)CC2)nc2ccccc2c1=O [erastin],0.556,0.558
COc1cc(F)c(C(C)C)cc1-c1ccc(C(F)(F)F)cc1CN1C(=O)O[C@H](c2cc(C(F)(F)F)cc(C(F)(F)F)c2)[C@@H]1C [Anacetrapib] + CCOc1ccccc1-n1c(C(C)N2CCN(C(=O)COc3ccc(Cl)cc3)CC2)nc2ccccc2c1=O [erastin],0.557,0.639
Cc1c(C(=O)Nc2ccc(CO)cc2)nnn1Cc1ccc(Cl)c(Cl)c1 + CCOc1ccccc1-n1c(C(C)N2CCN(C(=O)COc3ccc(Cl)cc3)CC2)nc2ccccc2c1=O [erastin],0.684,0.733
COc1cc(N2CCN(C)CC2)ccc1Nc1ncc2c(n1)N(C)c1ccccc1C(=O)N2 + CCOc1ccccc1-n1c(C(C)N2CCN(C(=O)COc3ccc(Cl)cc3)CC2)nc2ccccc2c1=O [erastin],0.365,0.788
COc1ccc2c(=O)c(-c3ccccc3)coc2c1 [7-Methoxyisoflavone] + CCOc1ccccc1-n1c(C(C)N2CCN(C(=O)COc3ccc(Cl)cc3)CC2)nc2ccccc2c1=O [erastin],0.443,0.68
O=C(Nc1cnccc1Cl)N1CCN(Cc2ccc3c(c2)OC(F)(F)O3)CC1 + CCOc1ccccc1-n1c(C(C)N2CCN(C(=O)COc3ccc(Cl)cc3)CC2)nc2ccccc2c1=O [erastin],0.486,0.646
C[C@@]12C[C@@H](c3ccoc3)OC(=O)[C@@H]1CC[C@]1(C)[C@H]2[C@@H]2C=C[C@@]1(O)C(=O)O2 [Columbin] + CCOc1ccccc1-n1c(C(C)N2CCN(C(=O)COc3ccc(Cl)cc3)CC2)nc2ccccc2c1=O [erastin],0.607,0.688
CC(=O)O[C@H](CC=C(C)C)C1=CC(=O)c2c(O)ccc(O)c2C1=O [Acetyl shikonin] + CCOc1ccccc1-n1c(C(C)N2CCN(C(=O)COc3ccc(Cl)cc3)CC2)nc2ccccc2c1=O [erastin],0.617,0.877
COC(=O)CN(c1ccc(CN(c2ccc(OCc3ccc(C)cc3)c(C(=O)OC)c2)S(=O)(=O)Cc2ccccc2)cc1)S(C)(=O)=O + CCOc1ccccc1-n1c(C(C)N2CCN(C(=O)COc3ccc(Cl)cc3)CC2)nc2ccccc2c1=O [erastin],0.624,0.643
CN(C)C(=N)NC(=N)N [Metformin] + CCOc1ccccc1-n1c(C(C)N2CCN(C(=O)COc3ccc(Cl)cc3)CC2)nc2ccccc2c1=O [erastin],0.63,0.546
